VDR inh: vitamin D3 receptor (human) inhibition; P11473; Potency, µM, actives largely listed as inhibitors; VDR-SRC2-3 peptide fluorescence polarization, 2 h; 0.93% of 400,000 active
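Compounds are added to VDR with labelled SRC2-3 coactivator peptide and held 2 h at room temperature. Inhibition of the VDR–peptide interaction is then read as a change in fluorescence polarization.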
PLK1 PBD inh: inhibitors of human PLK1 polo-box domain binding; P53350; AID 720504; Potency, µM, most hits filed as inhibitors; 2.8% of 360,000 active; Plk1 PBD binding of FITC phosphopeptide, fluorescence polarization; also: series mostly up to about 57 µM; nearly all actives have a fitted effect of over 65% in size
Vif-A3F inh: Vif-A3F binding inhibition. 0.2% of 390,000 active. Potency, µM (doses to about 46.1 µM). HeLa A3F-eYFP + Vif (tagged APOBEC3F with the HIV-1 protein that degrades it), YFP fluorescence increase; also: nearly all actives have a fitted effect of over 65% in size
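HeLa cells stably expressing A3F-eYFP plus Vif, plated and incubated overnight at 37 deg C, then exposed to compounds overnight at 37 deg C. Blocked degradation read as raised yellow fluorescence (Ex 488/Em 500-530).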
Vif-A3G inh: Vif-A3G binding inhibition. HeLa A3G-eYFP + Vif (tagged APOBEC3G with the HIV-1 protein that degrades it), YFP fluorescence, overnight. 0.076% of 410,000 active. Q9HC16. Potency, µM (series often up to 46.1 µM), usual class: inhibitors. AID 602310; also: nearly all actives have a fitted effect of over 60% in size
Target sequence (Q9HC16 whole entry, looked up): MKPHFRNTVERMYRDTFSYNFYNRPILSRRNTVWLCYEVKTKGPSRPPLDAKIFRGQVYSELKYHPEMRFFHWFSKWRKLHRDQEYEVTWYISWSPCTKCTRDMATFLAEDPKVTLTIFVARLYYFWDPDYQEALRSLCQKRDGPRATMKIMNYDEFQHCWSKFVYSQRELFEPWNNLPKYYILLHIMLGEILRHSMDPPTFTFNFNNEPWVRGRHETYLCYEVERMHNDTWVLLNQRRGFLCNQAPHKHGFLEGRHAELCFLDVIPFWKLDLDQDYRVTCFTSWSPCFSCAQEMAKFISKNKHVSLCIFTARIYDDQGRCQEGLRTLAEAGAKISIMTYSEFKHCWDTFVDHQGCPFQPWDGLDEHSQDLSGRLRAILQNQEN
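HeLa cells stably expressing Vif and C-terminally eYFP-tagged A3G, seeded overnight at 37 deg C, then exposed to compound by pintool overnight at 37 deg C. Rise in yellow fluorescence (Ex 488/Em 500-530, Acumen) marks blocked Vif-driven A3G degradation.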
TSHR antagonist: blocks TSH signaling through the human TSH receptor. P16473. 0.2% of 330,000 active. activity change, negative = inhibition, % at 11.5 µM. TSHR-expressing cells, TSH-stimulated cAMP HTRF, 2 h; stronger effect = lower value;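 active = activity change below a set negative limit, meaning inhibition stronger than a set level, cut at about -70% in these data; inconclusive = activity change between two set negative limits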
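Cell-based HTRF cAMP assay; TSHR cells + compound, TSH EC80 (4nM final), 2 h, 37 deg C. Lysis with anti-cAMP cryptate and cAMP-d2, 30 min RT, read 665/620 nm.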
Numbers stand for hits; . = inactive; ? = inconclusive; / = not tested or not shown; ! = not confirmed by another sample. Only some compounds are listed: those with a hit (about 3.1% of all), similar ones and a draw of the others. Unless noted, calls follow the shape of the dose curve; as a rule, active = well fitted curve in the direction sought with a large enough effect; inconclusive = small, poorly fitted or top-dose-only effect, or another doubt; inactive = no such curve, though single readings can be large; an effect the other way counts as inactive or inconclusive.

SMILES | VDR inh | PLK1 PBD inh | Vif-A3F inh | Vif-A3G inh | TSHR antagonist
COc1cccc(-c2nc(-c3ccc4c(c3)NC(=O)CO4)cs2)c1 | . | 13µM | . | . | .
CCOc1c(Br)cc(C2NC(=O)CCC2[N+](=O)[O-])cc1OC (stereo not drawn) | . | . | . | . | .
CC(C)(C)n1ncc2c(=O)n(Cc3ccccc3Cl)cnc21 | / | / | / | . | /
Cc1cc(C)c2nc(N3C(=O)C(O)=C(C(=O)c4ccco4)C3c3ccco3)sc2c1 (stereo not drawn) | ? | 11µM | . | . | .
Cc1ccc2cc3cc(C(=O)N4CC(C)CC(C)C4)oc3nc2c1 (stereo not drawn) | . | 13µM | . | . | .
O=C(CN1C(=O)C(=O)N(CCC2=CCCCC2)C1=O)c1c[nH]c2ccccc12 | . | . | ? | . | /
Cc1ccc(N)c(Cl)c1 | . | / | / | / | /
CC(Nc1nc(-c2ccc3c(c2)NC(=O)CO3)cs1)c1ccccc1 (stereo not drawn) | . | 17µM | . | . | .
O=[N+]([O-])c1cccc(S(=O)(=O)Nc2ccc(S(=O)(=O)Nc3nccs3)cc2)c1 | . | . | . | . | /
COc1cccc(C2=CC(c3ccccc3O)NC(C)(C)N2)c1 (stereo not drawn) | . | / | / | . | /
COc1cc(/C=C2\C(=N)N3N=C(S(C)(=O)=O)SC3=NC2=O)ccc1OS(=O)(=O)c1ccccc1 | / | / | / | / | .
O=C(NCCOc1ccccc1)O[C@@H]1C(=O)c2cc(Br)ccc2O[C@H]1c1ccc2c(c1)OCO2 | . | / | / | / | /
CCC(c1nnc(SCC(=O)NCCc2ccc(Cl)cc2Cl)o1)N(C)C (stereo not drawn) | . | 27µM | . | . | .
Cc1cc(N=Cc2c(O)ccc3ccccc23)no1 | . | 5.32µM | . | . | .
CC(=O)C[C@H]1c2cc(F)cc(F)c2S(=O)(=O)N1C1CCN(Cc2ccccc2)CC1 | / | / | / | . | /
CCC1Nc2ncnc(N3CCOCC3)c2N(Cc2ccc(OC)cc2)C1=O (stereo not drawn) | 79µM | 27µM | . | . | .
Cc1cc(C)c(NC(=S)NCC2CCN(C(C)c3ccccc3)C2)c(C)c1 (stereo not drawn) | 44.7µM | 2.67µM | . | . | .
C[C@H](N)C(=O)N[C@@H](CO)C(=O)N[C@H](C(=O)N[C@H](C(=O)N[C@H](C(=O)N[C@@H](CC(N)=O)C(=O)N[C@@H](Cc1ccc(O)cc1)C(=O)N[C@H](C(=O)O)[C@@H](C)O)[C@@H](C)O)[C@@H](C)O)[C@@H](C)O | . | / | / | / | /
O=C(C=Cc1cccc(O)c1)c1ccccc1O | 40µM | 1.7µM | . | . | /
COc1ccc(-c2cc(C(F)(F)F)nc(SCc3cccc(C(=O)O)c3)n2)cc1 | . | 21µM | . | . | .
CC1(C(=O)CSc2nc3ccccc3s2)CCC(=O)O1 (stereo not drawn) | ? | 21.2µM | / | . | .
CC(=O)c1cccc(NC(=O)CSc2nc3c(=O)n(C)c(=O)n(C)c3n2C)c1 | . | / | . | . | /
COc1ccccc1NC(=O)CSc1nc2c(oc3ccccc32)c(=O)n1-c1ccccc1F | . | / | . | . | /
Cc1ccc(NC(=O)c2cc3nc(-c4ccc5c(c4)OCO5)cc(C(F)(F)F)n3n2)cc1Cl | . | / | . | . | /
CCn1nc(NC(=O)c2ccncc2)c2cc3ccc(C)cc3nc21 | . | . | . | . | .
SMILES | VDR inh | PLK1 PBD inh | Vif-A3F inh | Vif-A3G inh | TSHR antagonist
Cc1ccc(C)c(Cn2c(O)c(N=NC(=S)Nc3ccccc3F)c3ccccc32)c1 | ? | 24µM | . | . | .
CCOc1cc(/C=C2\SC(=S)N(N3CCOCC3)C2=O)ccc1O | . | . | . | . | .
OCC1O[C@H]([S-])[C@H](O)[C@@H](O)[C@@H]1O.[Au+] (stereo partly drawn) | 2.82µM | / | / | / | .
COC(=O)[C@@]1(Cc2ccc(F)cc2)[C@H]2C(CC(=O)C(=O)N3CCCC3)C(=O)C[C@H]2CN1C(=O)c1ccccc1 (stereo partly drawn) | / | . | / | / | /
O=C(CSc1nc(=O)n(CCN2CCOCC2)c2c1CCC2)Nc1ccc(Cl)c(Cl)c1 | . | / | . | . | /
CCNC(=O)c1ccc(CSc2ccc(Cl)cc2)cc1 | . | 27µM | . | . | .
O=C(CC1SC(=O)N(c2ccccc2)C1=O)Nc1ccccc1 (stereo not drawn) | 22µM | 11µM | . | . | .
Nc1cc(-c2ccccc2)ccc1O | . | 21µM | / | . | .
Cc1c(N=Cc2cc3c(cc2[N+](=O)[O-])OCO3)cccc1[N+](=O)[O-] | 89µM | ? | . | . | /
CCOc1cc(C2C3=C(CC(C)(C)CC3=O)OC3=C2C(=O)CC(C)(C)C3)cc([N+](=O)[O-])c1O | . | 33.6µM | . | . | .
Cc1ccc(/C=C/c2ccc(N(C)C)cc2)[n+](C)c1 | . | . | ? | 11.2µM | .
Cc1cn(C2CC3OCC(NC(=O)C4CCCN4C(=O)OC(C)(C)C)C3O2)c(=O)[nH]c1=O (stereo not drawn) | . | / | / | . | /
Cc1ccccc1-c1ccc2ncnc(N3CCN(C)CC3)c2c1 | . | / | / | / | /
COc1cccc(CNC(=O)Cn2ccc3cc(S(=O)(=O)N4CCC(C)CC4)ccc32)c1 | ? | 9.5µM | . | . | .
O=C(NCCc1ccccc1)C(=O)NC1CCCCC1 | . | . | . | . | .
O=c1[nH][nH]c2c1[C@@H](c1ccc(F)cc1)O[C@H](CCc1ccccc1)C2 | / | . | / | / | /
O=C(CN1C(=O)C2C3CC(C(Br)C3Br)C2C1=O)OCC(=O)c1cccc([N+](=O)[O-])c1 (stereo not drawn) | . | 21.2µM | . | . | .
Nc1nnnn1/N=C/c1ccccc1 | . | . | . | . | .
CCOc1ccc2nc(NC(=O)CSc3nc(-c4ccccc4)c(C#N)c(=O)[nH]3)sc2c1 | . | 21.2µM | . | . | .
Cc1cc(NC(=O)Nc2ccc(N(C)C)cc2)c2cc(F)cc(F)c2n1 | 18µM! | / | / | / | /
Cc1ccc2occ(CC(=O)N(Cc3ccccc3Cl)C3CCS(=O)(=O)C3)c2c1 (stereo not drawn) | . | / | . | . | /
CC[N+](C)(C)c1ccc(/C=C/c2ccncc2)cc1 | / | / | / | 10µM | /
COC(=O)C1=CN(c2cccc(OCc3ccccc3)c2)C(N)=C(C#N)C1c1ccccc1 (stereo not drawn) | / | . | / | / | /
CN1CCc2c(sc3c2C(=O)NC(c2ccc(OC(=O)c4ccccc4)cc2)N3)C1 (stereo not drawn) | 44.7µM | / | . | . | /
COC(=O)C1=C(C(=O)OC)C(c2cc(Br)ccc2O)c2sc(=O)[nH]c2S1 (stereo not drawn) | ? | 3µM | . | . | .
SMILES | VDR inh | PLK1 PBD inh | Vif-A3F inh | Vif-A3G inh | TSHR antagonist
O=C1COc2ccc(-c3csc(-c4ccc(F)cc4)n3)cc2N1 | / | / | / | . | /
COc1cc(C(=S)N2CCCCC2)ccc1O | . | ? | . | . | .
COC(=O)/C=C/C(C)=C/C=C/C(C)=C/C=C/C=C(C)/C=C/C=C(C)/C=C/C(=O)O | 89.1µM | / | / | / | /
Cc1nn(-c2ccc(Cl)cc2)c(=O)c2ccccc12 | . | . | . | . | .
CCOC(=O)c1ccc2c(c1)N(C)C(=O)c1ccccc1S2 | . | . | . | . | .
CCN1CCN(C(=S)Nc2ccc(Cl)c(Cl)c2)CC1 | . | . | . | . | .

Screens (PubChem BioAssay)
